Hit rate of the full screen: of about 5,500 compounds, about 2,000 (36%) were called active. Another 18% or so got no clear call; they are omitted. Cut-off read from the data, not from the text of the source: active = normalized growth mostly below about 0.91 (no sharp cut-off); inconclusive = no clear call, values can overlap the other calls; inactive = mostly above about 0.92. Some of the results follow.
Assay: chemical genetic growth profiling, strain panel (AID 1159580);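 note: tested at 20 µM; growth read once vehicle control cultures reached saturation at 30 °C; 1 = growth at the plate median or of vehicle wells; lower values mean less growth of the strain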
Conditions: growth OD

Measured: normalized growth

CNC(C)(C)Cc1ccccc1
inactive: S. cerevisiae deletion strains, locus YJR043C, strain POL32, stronger effect = lower value 0.977 | S. cerevisiae deletion strains, locus YJR066W, strain TOR1, stronger effect = lower value 1.01 | S. cerevisiae deletion strains, locus YKL009W, strain mrt4, stronger effect = lower value 0.988 | S. cerevisiae deletion strains, locus YKL068W, stronger effect = lower value 1 | S. cerevisiae deletion strains, locus YKL085W, strain MDH1 (second series), stronger effect = lower value 1.01 | S. cerevisiae deletion strains, locus YKL085W, strain MDH1, stronger effect = lower value 1.01 | S. cerevisiae deletion strains, locus YKL160W, strain elf1, stronger effect = lower value 1.01 | S. cerevisiae deletion strains, locus YKL190W, strain CNB1, stronger effect = lower value 1.01 | S. cerevisiae deletion strains, locus YKR001C, strain vps1, stronger effect = lower value 0.991 | S. cerevisiae deletion strains, locus YKR026C, strain gcn3, stronger effect = lower value 1.02 | S. cerevisiae deletion strains, locus YKR091W, strain srl3, stronger effect = lower value 1 | S. cerevisiae deletion strains, locus YLL001W, strain dnm1, stronger effect = lower value 1.01 | S. cerevisiae deletion strains, locus YLL026W, stronger effect = lower value 1.02 | S. cerevisiae deletion strains, locus YLL041C, strain sdh2, stronger effect = lower value 1.02 | S. cerevisiae deletion strains, locus YLR027C, strain aat2, stronger effect = lower value 1.02 | S. cerevisiae deletion strains, locus YLR039C, strain RIC1, stronger effect = lower value 1.04 | S. cerevisiae deletion strains, locus YLR058C, strain SHM2, stronger effect = lower value 1.01 | S. cerevisiae deletion strains, locus YLR102C, strain apc9, stronger effect = lower value 1.01 | S. cerevisiae deletion strains, locus YLR113W, strain HOG1, stronger effect = lower value 1.06 | S. cerevisiae deletion strains, locus YLR221C, strain rsa3, stronger effect = lower value 1.02 | S. cerevisiae deletion strains, locus YLR258W, strain gsy2, stronger effect = lower value 1.02 | S. cerevisiae deletion strains, locus YLR262C, strain YPT6 (second series), stronger effect = lower value 1 | S. cerevisiae deletion strains, locus YLR262C, strain YPT6, stronger effect = lower value 1.02 | S. cerevisiae deletion strains, locus YLR268W, strain sec22, stronger effect = lower value 1 | S. cerevisiae deletion strains, locus YLR320W, strain mms22, stronger effect = lower value 1.04 | S. cerevisiae deletion strains, locus YLR330W, strain CHS5, stronger effect = lower value 1.01 | S. cerevisiae deletion strains, locus YLR342W, strain FKS1 (second series), stronger effect = lower value 1.08 | S. cerevisiae deletion strains, locus YLR342W, strain FKS1, stronger effect = lower value 1.02 | S. cerevisiae deletion strains, locus YLR357W, strain rsc2, stronger effect = lower value 0.988 | S. cerevisiae deletion strains, locus YLR370C, strain arc18, stronger effect = lower value 1.01 | S. cerevisiae deletion strains, locus YLR371W, strain rom2, stronger effect = lower value 1.01 | S. cerevisiae deletion strains, locus YLR384C, strain iki3, stronger effect = lower value 1.01 | S. cerevisiae deletion strains, locus YLR418C, strain cdc73, stronger effect = lower value 1.01 | S. cerevisiae deletion strains, locus YML016C, strain PPZ1, stronger effect = lower value 1.01 | S. cerevisiae deletion strains, locus YML032C, strain rad52, stronger effect = lower value 0.985 | S. cerevisiae deletion strains, locus YML120C, strain ndi1, stronger effect = lower value 1.02 | S. cerevisiae deletion strains, locus YML124C, strain tub3, stronger effect = lower value 1.01 | S. cerevisiae deletion strains, locus YMR058W, strain fet3, stronger effect = lower value 1 | S. cerevisiae deletion strains, locus YMR078C, strain ctf18, stronger effect = lower value 0.999 | S. cerevisiae deletion strains, locus YMR125W, strain sto1, stronger effect = lower value 1.02 | S. cerevisiae deletion strains, locus YMR129W, stronger effect = lower value 1.01 | S. cerevisiae deletion strains, locus YMR205C, strain PFK2, stronger effect = lower value 1.03 | S. cerevisiae deletion strains, locus YMR223W, strain ubp8, stronger effect = lower value 1.02 | S. cerevisiae deletion strains, locus YMR231W, strain pep5, stronger effect = lower value 1.02 | S. cerevisiae deletion strains, locus YMR307W, strain GAS1, stronger effect = lower value 1.02 | S. cerevisiae deletion strains, locus YNL067W, strain RPL9B, stronger effect = lower value 0.988 | S. cerevisiae deletion strains, locus YNL071W, strain lat1, stronger effect = lower value 1.01 | S. cerevisiae deletion strains, locus YNL128W, strain TEP1, stronger effect = lower value 1.03 | S. cerevisiae deletion strains, locus YNL183C, strain NPR1, stronger effect = lower value 1 | S. cerevisiae deletion strains, locus YNL209W, strain ssb2, stronger effect = lower value 1.02 | S. cerevisiae deletion strains, locus YNL233W, strain BNI4, stronger effect = lower value 0.995 | S. cerevisiae deletion strains, locus YNL248C, strain rpa49, stronger effect = lower value 1.01 | S. cerevisiae deletion strains, locus YNL250W, strain rad50, stronger effect = lower value 1.02 | S. cerevisiae deletion strains, locus YNL271C, strain bni1, stronger effect = lower value 0.997 | S. cerevisiae deletion strains, locus YNL298W, strain CLA4, stronger effect = lower value 1 | S. cerevisiae deletion strains, locus YNL307C, strain MCK1, stronger effect = lower value 1.01 | S. cerevisiae deletion strains, locus YNL322C, strain KRE1 (second series), stronger effect = lower value 1.02 | S. cerevisiae deletion strains, locus YNL322C, strain KRE1, stronger effect = lower value 1 | S. cerevisiae deletion strains, locus YNR049C, strain mso1, stronger effect = lower value 1.01 | S. cerevisiae deletion strains, locus YNR052C, strain pop2, stronger effect = lower value 1 | S. cerevisiae deletion strains, locus YOL006C, strain TOP1, stronger effect = lower value 0.958 | S. cerevisiae deletion strains, locus YOL012C, strain htz1 1.02 | S. cerevisiae deletion strains, locus YOL147C, strain pex11, stronger effect = lower value 1.01 | S. cerevisiae deletion strains, locus YOR001W, strain rrp6, stronger effect = lower value 1.03 | S. cerevisiae deletion strains, locus YOR061W, strain CKA2, stronger effect = lower value 1.01 | S. cerevisiae deletion strains, locus YOR069W, strain VPS5, stronger effect = lower value 1.01 | S. cerevisiae deletion strains, locus YOR070C, strain gyp1, stronger effect = lower value 1.01 | S. cerevisiae deletion strains, locus YOR080W, strain dia2, stronger effect = lower value 1.02 | S. cerevisiae deletion strains, locus YOR083W, strain WHI5, stronger effect = lower value 1.02 | S. cerevisiae deletion strains, locus YOR106W, strain vam3, stronger effect = lower value 1.03 | S. cerevisiae deletion strains, locus YOR136W, strain idh2, stronger effect = lower value 0.994 | S. cerevisiae deletion strains, locus YOR144C, strain elg1, stronger effect = lower value 0.995 | S. cerevisiae deletion strains, locus YOR184W, strain ser1, stronger effect = lower value 0.998 | S. cerevisiae deletion strains, locus YOR231W, strain MKK1, stronger effect = lower value 1.03 | S. cerevisiae deletion strains, locus YOR265W, strain rbl2, stronger effect = lower value 1.01 | S. cerevisiae deletion strains, locus YOR270C, strain vph1, stronger effect = lower value 1.04 | S. cerevisiae deletion strains, locus YOR290C, strain snf2, stronger effect = lower value 1.01 | S. cerevisiae deletion strains, locus YOR316C, strain cot1, stronger effect = lower value 1.01 | S. cerevisiae deletion strains, locus YPL051W, strain arl3, stronger effect = lower value 1.02 | S. cerevisiae deletion strains, locus YPL078C, strain atp4, stronger effect = lower value 1.01 | S. cerevisiae deletion strains, locus YPL106C, strain sse1, stronger effect = lower value 1.05 | S. cerevisiae deletion strains, locus YPL240C, strain hsp82, stronger effect = lower value 1.01 | S. cerevisiae deletion strains, locus YPL241C, strain CIN2, stronger effect = lower value 1.01 | S. cerevisiae deletion strains, locus YPL256C, strain CLN2, stronger effect = lower value 1.02 | S. cerevisiae deletion strains, locus YPR119W, strain clb2, stronger effect = lower value 1.01 | S. cerevisiae deletion strains, locus YPR141C, strain kar3, stronger effect = lower value 0.998 | S. cerevisiae deletion strains, locus YPR163C, strain tif3, stronger effect = lower value 0.999 | S. cerevisiae deletion strains, locus YPR167C, strain met16, stronger effect = lower value 1 | S. cerevisiae deletion strains, strain wtn01, stronger effect = lower value 0.999 | S. cerevisiae strains, strain wild type, stronger effect = lower value 1.01

Source: PubChem BioAssay AID1159580 (chemical genetic matrix, 2015)
